Compound activity from PubChem.
BoNT F protease = blocks Botulinum neurotoxin F light chain protease; Multiplex microsphere protease cleavage assay, flow cytometry; inhibition, % at 10 µM; actives 0.22% (n = 360,000); in the data active means inhibition above about 35%, passing the limit was not always enough; inconclusive means no clear call, values can overlap the other calls; further: plate controls were buffer without enzyme for full effect and enzyme alone for no effect
Bead autofluor = counter-screen for toxin protease inhibitors: compound fluorescence; compound autofluorescence counterscreen, microsphere flow cytometry; hits give high values; actives 3.1% (n = 360,000); AID 624483; fluorescence intensity (test concentration not listed); in the data active means fluorescence intensity above about 16000; inconclusive means no clear call, values can overlap the other calls
Anthrax LF inh2 = anthrax lethal factor protease inhibition; P15917; multiplex microsphere protease cleavage assay, LF; inhibition, % at 10 µM; actives 0.12% (n = 360,000); AID 588501; further: plate controls were buffer without enzyme for full effect and enzyme alone for no effect
BoNT-A LC inh2 = BoNT A light chain protease inhibition; inhibition, % at 10 µM; actives 0.17% (n = 360,000); multiplex microsphere protease substrate cleavage, flow cytometry; further: plate controls were buffer without enzyme for full effect and enzyme alone for no effect
PfHsp40 rescue = restores yeast growth despite PfHsp40 toxicity | S. cerevisiae expressing PfHsp40, growth rescue, ATP luminescence | growth rescue, % at 12.5 µM | actives 0.68% (n = 340,000) | AID 504582; in the data active means growth rescue above about 28%, passing the limit was not always enough; inconclusive means no clear call, values can overlap the other calls;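 further: yeast W303a lacking pdr1 and pdr3 grown in galactose medium; growth measured after three days at 30 °C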
MazEF act = activators of E. coli MazEF toxin-antitoxin RNase; P0AE70; FAM/BHQ RNA-DNA oligo cleavage fluorescence, 5 h; activation, % at 20 µM; actives 0.32% (n = 350,000); AID 504720; in the data active means activation above about 50%
Target sequence (P0AE70 whole entry, looked up): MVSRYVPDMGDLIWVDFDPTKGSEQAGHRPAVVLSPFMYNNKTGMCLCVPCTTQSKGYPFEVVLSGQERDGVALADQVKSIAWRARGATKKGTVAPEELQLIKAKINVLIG
* marks the source's active call; other numbers are inactive results. Sampled rows, rich in hits. Any-hit rate of the full collection: about 4.3%. Unless noted, no stated cut-off is given here; in the data, active means inhibition above about 30%; inconclusive means no clear call, values can overlap the other calls; inactive means below that.

Results for CCC(=O)c1cc2c(C)cc(=O)oc2c(C)c1OC ?
BoNT F protease: 3.1; Bead autofluor: 22529*; Anthrax LF inh2: -2.3; BoNT-A LC inh2: 1.2; PfHsp40 rescue: -0.1; MazEF act: 10.0

Results for Oc1ccccc1-c1cc(-c2ccc3c(c2)OCCO3)n[nH]1 ?
BoNT F protease: -29.5; Bead autofluor: 12063; Anthrax LF inh2: -8.1; BoNT-A LC inh2: -1.3; PfHsp40 rescue: 476.1*; MazEF act: 10.7

How did CCN1CCN(c2nc3c(C)cccn3c(=O)c2/C=C(\C#N)S(=O)(=O)c2ccccc2)CC1 do in these assays?
BoNT F protease: 15.5; Bead autofluor: 3217; Anthrax LF inh2: 3.4; BoNT-A LC inh2: 2.5; PfHsp40 rescue: -0.4; MazEF act: 11.1

What do the screens show for `Cc1cc(NC(=O)CSc2nnc(-c3cccnc3)n2Cc2ccccc2)no1`?
BoNT F protease: 2.0; Bead autofluor: 3939; Anthrax LF inh2: -3.1; BoNT-A LC inh2: -1.5; PfHsp40 rescue: -0.2; MazEF act: 2.8

What do the screens show for `N#C/C(=C/c1ccc(N2CCCCC2)o1)C(=O)Nc1ccc2ccccc2c1`?
BoNT F protease: 64.7*; Bead autofluor: 60126*; Anthrax LF inh2: 38.6*; BoNT-A LC inh2: 26.0; PfHsp40 rescue: 2.1; MazEF act: -133.4

Results for COCCn1c(=S)[nH]c2cc(C(=O)N3CCc4ccccc43)ccc2c1=O ?
BoNT F protease: -4.8; Bead autofluor: 24139*; Anthrax LF inh2: -3.6; BoNT-A LC inh2: -4.0; PfHsp40 rescue: -2.5; MazEF act: -4.7

Results for CC(C)n1cc(/C=C/c2cc[n+](C)cc2)c2ccccc21 ?
BoNT F protease: inconclusive; Bead autofluor: 7713; Anthrax LF inh2: 2.4; BoNT-A LC inh2: -9.6; PfHsp40 rescue: -0.6; MazEF act: 69.0*

Results for CN1/C(=C/C2CC(=O)NC2=O)C(C)(C)c2ccccc21 (stereo unspecified) ?
BoNT F protease: 4.5; Bead autofluor: 19664*; Anthrax LF inh2: 1.6; BoNT-A LC inh2: 5.1; PfHsp40 rescue: 0.4; MazEF act: -10.1

What do the screens show for `CN(C)c1ccc(-c2nn3c(-c4ccc(Cl)cc4)nnc3s2)cc1`?
PfHsp40 rescue: -1.9; MazEF act: -29.3

How did COc1ccc(Nc2sc(C(=O)c3ccc(Cl)cc3)c(N)c2C(=O)Nc2ccccc2OC)cc1 do in these assays?
BoNT F protease: -7.2; Bead autofluor: 22771*; Anthrax LF inh2: -2.9; BoNT-A LC inh2: -1.8; PfHsp40 rescue: 1.0; MazEF act: 3.9

What do the screens show for `CCC(=O)Nc1ccc(S(=O)(=O)Nc2nccs2)cc1`?
BoNT F protease: -7.5; Bead autofluor: 3203; Anthrax LF inh2: 2.7; BoNT-A LC inh2: 1.3; PfHsp40 rescue: 0.4; MazEF act: -1.6

How did CC(O)c1cccc(NC2=CC(=O)CC(C)(C)C2)c1 (stereo unspecified) do in these assays?
BoNT F protease: 0.7; Bead autofluor: 22635*; Anthrax LF inh2: -4.5; BoNT-A LC inh2: 2.0; PfHsp40 rescue: -0.8; MazEF act: -4.1

Results for COCCNC(=O)CN(c1ccc(F)cc1)S(=O)(=O)c1ccc2c(c1)OCCO2 ?
BoNT F protease: -13.6; Bead autofluor: 2875; Anthrax LF inh2: 2.3; BoNT-A LC inh2: -5.2; PfHsp40 rescue: -0.8; MazEF act: 2.7

Results for COC(=O)c1ccccc1NC(=O)CC(=O)Nc1ccccc1C(=O)OC ?
BoNT F protease: 12.6; Bead autofluor: 3791; Anthrax LF inh2: 8.6; BoNT-A LC inh2: 2.4; MazEF act: 6.9

Results for Cc1ccc2[nH]cc(C(=O)CN3CCN(c4ccccc4F)CC3)c2c1 ?
BoNT F protease: -1.0; Bead autofluor: 19645*; Anthrax LF inh2: -2.7; BoNT-A LC inh2: -0.7; PfHsp40 rescue: -0.8; MazEF act: 1.3

How did COc1ccc(C2C(C(=O)N3CCOCC3)=C(C)NC3=C2C(=O)CC(C)(C)C3)cc1O (stereo unspecified) do in these assays?
BoNT F protease: -4.0; Bead autofluor: 23700*; Anthrax LF inh2: -1.6; BoNT-A LC inh2: -1.0; PfHsp40 rescue: 4.1; MazEF act: 1.8

Results for COc1ccc(-c2nnc3sc(COc4ccccc4)nn23)cc1 ?
BoNT F protease: -4.7; Bead autofluor: 20311*; Anthrax LF inh2: -4.8; BoNT-A LC inh2: -2.2; PfHsp40 rescue: -0.6; MazEF act: 8.3

What do the screens show for `Cc1cc(C(F)(F)F)nc(SCC(=O)c2cccc([N+](=O)[O-])c2)n1`?
BoNT F protease: -8.2; Bead autofluor: 17551*; Anthrax LF inh2: 0.9; BoNT-A LC inh2: -5.3; PfHsp40 rescue: -1.4; MazEF act: 2.1

What do the screens show for `CC(C)(C)c1ccc(Cn2c(=O)cnc3ccccc32)cc1`?
BoNT F protease: 0.3; Bead autofluor: 5362; Anthrax LF inh2: -2.7; BoNT-A LC inh2: -0.4; PfHsp40 rescue: 2.0; MazEF act: -8.5

Results for Cc1ccc(C(=O)CCC(=O)OCC(=O)N2c3ccccc3NC(=O)C2(C)C)cc1 ?
BoNT F protease: -0.3; Bead autofluor: 6511; Anthrax LF inh2: -2.2; BoNT-A LC inh2: -1.7; PfHsp40 rescue: -1.2; MazEF act: -1.1

How did CS(=O)(=O)N(CC(=O)N1CCOCC1)c1ccc(Cl)cc1 do in these assays?
BoNT F protease: -12.4; Bead autofluor: 4056; Anthrax LF inh2: -13.1; BoNT-A LC inh2: -1.1; PfHsp40 rescue: -1.2; MazEF act: 9.5

What do the screens show for `CC1(C)CC(=O)C2=C(C1)OC(N)=C(C#N)C21C(=O)N2CCCc3cccc1c32` (stereo unspecified)?
BoNT F protease: 0.6; Bead autofluor: 16191*; Anthrax LF inh2: -4.6; BoNT-A LC inh2: 0.9; PfHsp40 rescue: 0.4; MazEF act: 1.9

How did Cc1ccc(S(=O)(=O)N2CCOCC2)cc1C(=O)OCC(=O)Nc1ccc2[nH]c(=O)[nH]c2c1 do in these assays?
PfHsp40 rescue: 1.2; MazEF act: -24.1

How did COc1ccc(C(=O)NCCNC(C)=O)cc1S(=O)(=O)NCc1ccc(Cl)cc1 do in these assays?
BoNT F protease: -5.7; Bead autofluor: 19992*; Anthrax LF inh2: -2.2; BoNT-A LC inh2: -1.0; PfHsp40 rescue: 0.9; MazEF act: 4.0

What do the screens show for `CCCCOc1ccc(CN(C)c2ncnc(N)n2)cc1`?
BoNT F protease: 1.2; Bead autofluor: 22920*; Anthrax LF inh2: -2.6; BoNT-A LC inh2: inconclusive; PfHsp40 rescue: 0.6; MazEF act: 0.9

How did CCSc1nnc(NC(=O)c2cccc(S(=O)(=O)N(C)c3ccccc3)c2)s1 do in these assays?
BoNT F protease: -12.6; Bead autofluor: 1998; Anthrax LF inh2: -0.3; BoNT-A LC inh2: -1.3; PfHsp40 rescue: 29.8*; MazEF act: 0.3

Results for COC(=O)C1CC2=C(CCCC2=O)N(c2ccccc2)C1=O (stereo unspecified) ?
BoNT F protease: 1.0; Bead autofluor: 2829; Anthrax LF inh2: -4.9; BoNT-A LC inh2: 0.3; PfHsp40 rescue: -1.2; MazEF act: -2.4

Results for Cc1cccc(N2C(=O)c3cccc4c(N(C)CCO)ccc(c34)C2=O)c1 ?
BoNT F protease: 3.6; Bead autofluor: 11358; Anthrax LF inh2: -0.4; BoNT-A LC inh2: 4.7; PfHsp40 rescue: 0.0; MazEF act: 78.0*
